Compounds without any hit were thinned out: in the full panel of roughly 83,000, 20% have a hit.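 Results are percent growth after 48 hours of single-concentration exposure. 100 means growth as in untreated cells, lower positive values show inhibition; negative values down to -100 show cell death.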 Values without a mark were called inactive. The source made the active and inactive calls. How the source made its calls: active means growth percent below 10; inactive means the rest.

Common to all, as to experiment: NCI-60 one-dose screen, 48 h (100 = growth as untreated, 0 = no growth, -100 = all killed)
Holding throughout (conditions): 10 µM unless noted

Experiment [1] has as its system EKVX NSCLC.
Experiment [2] concerns SN12C renal.
In experiment [3] the test system is UO-31 renal.
In experiment [4] the test system is TK-10 renal.
For experiment [5], the system named is ACHN renal.
Experiment [6] concerns CAKI-1 renal.
The subject of experiment [7] is A498 renal.
Experiment [8] concerns CCRF-CEM leukemia.
Experiment [9] has as its system MOLT-4 leukemia.

On to `CC(C)[C@H]1CC[C@H]2[C@@H](CC[C@H]3[C@](C)(CN)CCC[C@]23C)C1`, for which the growth in experiment [1] was 68.5%; in experiment [2] it was 85.9%; in [3], 70.1%; in experiment [4] it was 89.6%; in [5] it was 84%; in experiment [6], 87.6%. The growth in experiment [7] is 81.3%; in experiment [8], 48.3%; in [9], 37.2%.

As for `CCOC(=O)C(Cc1ccccc1)(C(=O)OCC)C(Br)C(=O)c1ccccc1` (stereo not drawn), the growth in [1] is 88.8%; in experiment [2], 88.7%; in experiment [3] it was 37.6%; in [4], 69.2%; in [5], 44.3%; in [6] it was 52%. Besides, the growth in [7] was 82.4%.

On to `Cc1nn(-c2ccc(Cl)cc2)c2nc3c(nc12)C(=O)C(=O)c1ccccc1-3`, for which the growth in experiment [1] is 64%; in experiment [2], 78.7%; in [3] it was 59.8%; in experiment [4], 144%; in [5], 81.2%; in experiment [6], 69.8%. The growth in experiment [7] is 59.4%.

Take `Cn1cc(-c2nc(-c3c[nH]c4ncccc34)cs2)c2cccnc21`: the growth in experiment [1] is 50.5%; in experiment [2], 84.4%; in experiment [3] it was 52.9%; in [4], 31%; in experiment [5], 41.4%; in [6], 28.3%. In addition, the growth is 50.1% in experiment [7], 65.3% in experiment [8] and 69.3% in experiment [9].

As for `Cc1nn(-c2ccc(Cl)cc2)c2nc3c(nc12)c(=O)oc1ccccc13`, the growth is 108% in experiment [1]; 101% in [2]; 101% in experiment [3]; 107% in experiment [4]; 99.8% in experiment [5]; 98.3% in experiment [6].

Consider `CC1=NN(c2ccccc2Cl)C(=O)/C1=C\c1cn(S(=O)(=O)c2ccc(C)cc2)c2ccccc12`, for which the growth was 98% in [1]; 97.5% in experiment [2]; 78.2% in [3]; 167% in [4]; 97.5% in experiment [5]; 87.8% in experiment [6]. The growth in experiment [7] was 117%; in experiment [8], 135%; in [9], 173%.

With `CC[N+](C)(CC)CCCC(C)Nc1ccnc2cc(Cl)ccc12` (stereo not drawn), the growth is 109% in [1]; 109% in [2]; 91.4% in experiment [3]; 124% in experiment [4]; 114% in [5]; 102% in [6]. The growth in [7] is 100%; in [8], 103%.

Consider `NC(=O)c1ncn([C@@H]2O[C@H](CO)[C@@H](O)[C@H]2O)n1`, for which the growth in experiment [1] is 96.9%; in [2] it was 89.3%; in experiment [3], 73.5%; in [4], 95.5%; in [5] it was 83.1%; in [6] it was 85.4%. For the same compound, the growth was 110% in experiment [7], 76.9% in [8] and 72.3% in [9].

As to `CCOC(=O)c1c2c(c(C)n1Cc1ccc(OC)cc1)-c1nc(N)ncc1CC2`, the growth in [1] is 98.8%; in experiment [2], 95.3%; in [3], 90%; in experiment [4] it was 130%; in experiment [5], 106%; in experiment [6], 101%. The growth is 111% in [7], 126% in experiment [8] and 93.6% in [9].

For the compound `CC(=O)Oc1c(C)c(OC(C)=O)c2c(c1C(C)=O)OC1CC(=O)C(C(C)=O)=C(O)C21C` (stereo not drawn), the growth in experiment [1] was 96.9%; in [2], 95.5%; in experiment [3], 89%; in [4], 109%; in [5], 97%; in [6], 99.3%. Moreover, the growth was 136% in experiment [7], 102% in experiment [8] and 64% in [9].

Take `COC(=O)[C@]1(C(C)C)N[C@H](c2cn(-c3ccccc3)nc2-c2ccccc2)[C@@H]2C(=O)N(c3ccc(Cl)cc3)C(=O)[C@@H]21`: the growth is 102% in experiment [1]; 97.3% in experiment [2]; 59.5% in experiment [3]; 113% in experiment [4]; 93.9% in experiment [5]; 77.5% in [6]. Besides, the growth in [7] was 107%.

For the compound `C[C@@H]1CC[C@H]2[C@@H](C)C(O)O[C@@H]3O[C@]4(C)CC[C@@H]1[C@]32OO4` (stereo partly drawn), the growth in experiment [1] is 29.9%; in experiment [2], 23.6%; in [3] it was 1.61% (active); in experiment [4], 27.3%; in [5], 22.1%; in [6], 22.9%. Moreover, the growth in [7] is 68.2%; in experiment [8], 28.5%; in experiment [9], 33.8%.

For `Cc1ccc(NC(=O)CSc2nnc3n(Cc4ccccc4)c(=O)c4c(C)c(C(N)=O)sc4n23)cc1`, the growth is 91.7% in experiment [1]; 58.5% in experiment [2]; 81.9% in experiment [3]; -24.4% (active) in experiment [4]; 75.6% in experiment [5]; 91.7% in experiment [6]. Besides, the growth in experiment [7] is 6.08% (active).

Take `O=C1Cc2cc(CCn3cncn3)c(Cl)cc2N1`: the growth is 29.5% in [1]; 55.8% in [2]; 66% in experiment [3]; 122% in experiment [4]; 74.6% in experiment [5]; 60% in experiment [6]. Further, the growth in experiment [7] was 47.1%.

Turning to `O=C1Cc2cc(CCN3CCN(CCOCCO)CC3)c(Cl)cc2N1Cc1ccc(-c2ccccc2-c2nn[nH]n2)cc1`, the growth is 47.4% in experiment [1]; 86.1% in [2]; 79.5% in experiment [3]; 111% in experiment [4]; 84.1% in [5]; 61% in experiment [6]. The growth in experiment [7] was 59.9%.

Turning to `CCCCCCCC/C=C/CCCCCCCC1=NC(C)(C)CN1CC(C)O` (stereo not drawn), the growth is 71.2% in experiment [1]; 54.9% in experiment [2]; -73.9% (active) in experiment [3]; 82.8% in [4]; 28% in experiment [5]; 62% in [6]. Moreover, the figures for the growth in experiment [7] and in [8] were 76.9% and -37.9% (active), respectively.

Take `Cc1cc2cn3c4cccnc4[nH]c(=O)c3c2cc1C`: the growth was 76.7% in experiment [1]; 22.5% in experiment [2]; 58.9% in experiment [3]; 61.3% in experiment [4]; 82.1% in experiment [5]; 75.7% in experiment [6]. In addition, the figures for the growth in [7], in experiment [8] and in [9] were 95.8%, 4.5% (active) and 18.4%, respectively.

On to `Cn1cc(-c2nc(-c3c[nH]c4ncc(F)cc34)cs2)c2cccnc21`, for which the growth in experiment [1] is 84.3%; in experiment [2], 101%; in [3], 100%; in experiment [4] it was 124%; in [5] it was 93.7%; in experiment [6], 92.5%. Besides, the growth in experiment [7] is 109%; in [8], 102%; in [9], 101%.

As to `COC(=O)[C@]1(CCSC)N[C@H](c2cn(-c3ccccc3)nc2C)[C@@H]2C(=O)N(c3ccc(C)cc3)C(=O)[C@@H]21`, the growth in [1] was 106%; in experiment [2] it was 101%; in experiment [3] it was 77.5%; in experiment [4], 104%; in experiment [5], 90.7%; in experiment [6], 93.9%. Also, the growth in [7] was 77.2%.

Turning to `Cc1c(C(N)=O)sc2c1c(=O)n(Cc1ccccc1)c1nnc(SCC(=O)Nc3ccc(Cl)cc3)n21`, the growth in experiment [1] is 50.2%; in [2], 50.8%; in [3], 75.5%; in experiment [4], -22.9% (active); in [5], 32.7%; in experiment [6], 77%. Besides, the growth in experiment [7] was 40.1%.

As for `CCSc1nnc2n(Cc3ccccc3)c(=O)c3c(C)c(C(N)=O)sc3n12`, the growth in [1] is 99%; in experiment [2], 103%; in experiment [3] it was 67%; in [4], 111%; in experiment [5], 93.7%; in experiment [6], 85.8%. Further, the growth in experiment [7] was 84.2%.

With `O=C(Nc1ccc(Nc2ccncc2)cc1)c1ccc(Nc2ccnc3ccc([N+](=O)[O-])cc23)cc1[N+](=O)[O-]`, the growth in experiment [1] is 50%; in experiment [2], 68%; in experiment [3] it was 52.8%; in experiment [4] it was 102%; in experiment [5], 65.9%; in [6], 89.3%. In addition, the growth is 120% in experiment [7], 98.8% in [8] and 109% in [9].

As for `OCCOc1c(Cl)cc(Cl)cc1Cl`, the growth was 106% in [1]; 89.8% in experiment [2]; 87.8% in [3]; 113% in experiment [4]; 99.3% in experiment [5]; 93.8% in experiment [6]. For the same compound, the growth is 70.7% in experiment [7], 113% in experiment [8] and 111% in experiment [9].

On to `c1ccc(-c2nn[nH]n2)c(-c2ccc(CN3CCN(c4nsc5ccccc45)CC3)cc2)c1`, for which the growth in [1] was 106%; in experiment [2], 92.6%; in experiment [3], 103%; in experiment [4] it was 103%; in experiment [5], 98.7%; in [6], 84%. The growth in experiment [7] is 85.1%.

For the compound `O=C1c2ccccc2-c2c1nc1ccccc1[n+]2[O-]`, the growth in experiment [1] is 118%; in [2] it was 100%; in experiment [3], 83.3%; in [4], 116%; in experiment [5], 91.4%; in experiment [6] it was 98.2%. The growth in experiment [7] was 103%; in experiment [8], 102%; in experiment [9] it was 95.8%.

Turning to `Cc1c(N(C)CS(=O)(=O)O)c(=O)n(-c2ccccc2)n1C`, the growth is 93.1% in experiment [1]; 93.9% in experiment [2]; 79.9% in experiment [3]; 108% in experiment [4]; 101% in experiment [5]; 98.8% in experiment [6]. For the same compound, the growth in experiment [7] was 109%; in [8], 96.9%; in [9], 83%.

On to `Cc1nn(-c2ccc(Cl)cc2)c2nc3c(nc12)C(=O)c1ccccc1-3`, for which the growth in [1] is 49.6%; in experiment [2] it was 78.8%; in [3] it was 110%; in experiment [4], 94.1%; in experiment [5], 65.1%; in [6], 82.9%. The growth in [7] is -3.2% (active).

As for `Cc1nn(-c2ccccc2)c2ncc3c(c12)C(=O)N(Cc1ccccc1)C3=O`, the growth is 37.3% in experiment [1]; 23.7% in experiment [2]; -30.5% (active) in experiment [3]; -26% (active) in [4]; -21.7% (active) in [5]; -0.521% (active) in experiment [6]. Further, in experiment [7], the growth was -10.2% (active).

Consider `Clc1ccc(-c2nc(-c3cccs3)no2)c(Cl)c1`, for which the growth in experiment [1] is 72.6%; in [2], 101%; in experiment [3], 70.9%; in experiment [4], 71.4%; in experiment [5], 99.8%; in experiment [6], 82%. Further, the growth in experiment [7] was 111%.

Take `Cc1nn(-c2ccccc2)c2nc3c(nc12)C(=O)CCC3`: the growth in experiment [1] was 93.8%; in [2], 90.1%; in experiment [3], 66.4%; in experiment [4], 104%; in experiment [5], 95.5%; in experiment [6], 101%. In addition, the growth in experiment [7] was 81.7%.

`Cc1nn(-c2ccccc2)c(Cl)c1C(CC(=O)c1ccc(Cl)cc1)CC(=O)c1ccc(Cl)cc1`: the growth is 94.8% in experiment [1]; 85.2% in experiment [2]; 76.7% in [3]; 104% in [4]; 88.4% in experiment [5]; 76.4% in experiment [6]. Besides, the growth in experiment [7] is 66.9%.

Consider `Nc1c2ccccc2nc2ccccc12` (tested in a mixture with another compound), for which the growth in experiment [1] is 22.6%; in experiment [2], 20.1%; in experiment [3] it was 14.9%; in experiment [4], 15.5%; in experiment [5], 8.26% (active); in experiment [6], 20.2%. In addition, the growth is 0.179% (active) in [7], 26.2% in experiment [8] and 15.4% in experiment [9].

For the origin of these results see PubChem BioAssay (NCI).
